# A selection: hits, their analogues and other compounds. The true share with any hit is near 2.5%.
# CCT modulator: High-Throughput Screening for Modulators of Cytosolic Chaperonin Activity. purified chaperonin ATPase assay, HTRF ADP detection, 30 min. actives 0.3% (n = 360,000). activity change, % (concentration not given with the values), hits read low; in the data active = activity change below about -30%; also: % is scaled to controls: 0 for no effect and ±100 for the full control effect
#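 Enzyme 40 or 20 nM (batch-dependent) in Tris pH 7.4/KCl/MgCl2/DTT; cpd 76 uM single point; ATP 10 uM; 30 min 37 °C; Transcreener ADP HTRF detection, 30 min RT; ratio 665/615.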
# Mito fusion yeast: qHTS Assay for Small Molecule Inhibitors of Mitochondrial Division or Activators of Mitochondrial Fusion; S. cerevisiae fusion-defective mutant growth rescue, CellTiterGlo 48 h; Potency, µM (top dose mostly 46.1 µM), for the others: at the highest dose growth rescue (activation), usual class: activators; actives 0.23% (n = 320,000); AID 485298, 2010; also: potency is read from the fitted curve at half-maximal effect; % of control where 0% means no effect; nearly all actives have a fitted effect of over 45% in size
#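 Temperature-sensitive fusion-defective S. cerevisiae (e.g. fzo1-1, mgm1-5) were grown with compound in YPEG medium (3% ethanol, 3% glycerol) for 48 hours at 37C. Growth rescue was measured as viability by CellTiterGlo luminescence after 10 minutes at ambient.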
# Akt phos inh: HTS Assay for Inhibitors of Akt Phophorylation: Primary Screen; Neuro2A IGF-stimulated pAkt S473 HTRF, 20 min; active compounds read low; activity change, % for hits at 50 µM; actives 0.32% (n = 360,000); AID 651550, 2012; in the data active = activity change below about -80%; inconclusive = mostly about -51% to -80%; also: % is scaled to controls: 0 for no effect and ±100 for the full control effect
#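 Single-point screen (50 µM final compound) in Neuro2A cells stimulated 20 min with 6 nM IGF at 37 deg C. After lysis, Ser473-phosphorylated Akt read by HTRF (ex 330 nm, em 615/665 nm) as the 665/615 ratio.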
# aSyn yeast inh: qHTS of alpha-syn Inhibitors | Yeast expressing alpha-synuclein, growth rescue, BacTiter-Glo, 24 h | actives 0.14% (n = 370,000) | Potency, µM (top dose mostly 46.1 µM), for the others: at the top dose growth rescue (activation), hits mostly activators; also: potency is read from the fitted curve at half-maximal effect; % of control where 0% means no effect; nearly all actives have a fitted effect of over 65% in size
#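 Screening used galactose-induced yeast with toxic alpha-synuclein levels, exposed to compound for 24 hr at 30 deg C. Cell growth, read with BacTiter-Glo luminescence, gave the measured signal.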
# Apoferritin bind: qHTS Assay for Identification of Novel General Anesthetics; Ferritin light chain (Equus caballus), P02791; apoferritin/1-aminoanthracene competitive binding, fluorescence; Potency, µM (highest dose often 77.5 µM), inactives show top-dose activity change, negative = displacement, usual class: inhibitors; actives 0.074% (n = 350,000); also: potency is read from the fitted curve at half-maximal effect; % is scaled to controls: 0 for no effect and ±100 for the full control effect; nearly all actives have a fitted effect of over 20% in size
# Target sequence (P02791 2-175 limits assumed): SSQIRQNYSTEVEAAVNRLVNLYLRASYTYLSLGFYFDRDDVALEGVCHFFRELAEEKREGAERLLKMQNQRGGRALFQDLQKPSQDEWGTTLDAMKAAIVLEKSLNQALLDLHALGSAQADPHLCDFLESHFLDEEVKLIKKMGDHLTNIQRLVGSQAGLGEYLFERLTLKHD
#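 In PBS, apoferritin at 10 uM is loaded with 1-AMA from a 50% saturated solution. After 10 min of compound exposure at ambient temperature, reduced 535 nm fluorescence indicates probe displacement.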
# TDP43 rescue: qHTS of TDP-43 Inhibitors; TDP-43 expressing yeast growth rescue, BacTiter-Glo, 24 h; Potency, µM (doses to about 46.1 µM), without a hit: top-dose growth rescue (activation), usual class: activators; actives 1.8% (n = 410,000); AID 652104, 2013; also: potency is read from the fitted curve at half-maximal effect; % of control where 0% means no effect; nearly all actives have a fitted effect of over 50% in size
#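 Galactose-induced TDP-43 yeast, OD600=0.02, compound pinned; 24 hr, 30 deg C; BacTiter-Glo luminescence for growth. Inhibitors of TDP-43 toxicity read as activators.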
# The depositor's hits bear a star; i = inactive; ? = inconclusive; . = no result shown; ! = a repeat was not active; [ ] = remark or other dose. Unless noted, calls follow the shape of the dose curve; as a rule, active = well fitted curve in the direction sought with a large enough effect; inconclusive = small, poorly fitted or top-dose-only effect, or another doubt; inactive = no such curve, though single readings can be large; an effect the other way counts as inactive or inconclusive.
SMILES,CCT modulator,Mito fusion yeast,Akt phos inh,aSyn yeast inh,Apoferritin bind,TDP43 rescue
COC(=O)c1ccc(NC(=O)CC2C(=O)N(c3cccc(OC)c3)C(=O)N2Cc2ccco2)cc1 (centres undefined),.,.,.,.,5%,5%
CC(=O)Nc1cc(-c2ccccc2N(C)C)cn2c(-c3cccc(C(F)(F)F)c3)cnc12,1,.,i,?,.,25µM*
Cc1nc(S(=O)(=O)N2CCOCC2)c(C#N)c(C)c1Cl,2,4%,i,4%,-15%,13µM*
O=S(=O)(NCC(c1ccco1)N1CCc2ccccc21)c1ccccc1 (centres undefined),-1,?,i,10%,.,22µM*
CCOc1ccc(CCNc2ncnc3onc(C)c23)cc1OCC,.,.,.,.,-1%,26%
CCOC(=O)N1C(=O)[C@@](c2ccc(Cl)cc2)(C(C)C)N1C(=O)OCC,2,-1%,i,-27%,0%,20µM*
CC(C)CNC(=O)C1(N2C(=O)c3ccccc3C2=O)CCCC1,0,.,i,-3%,.,14%
O=C(NCc1ccccn1)Nc1cccc(Cl)c1,-42*,0%,i,-8%,?,-2%
Cc1cccc(CSc2ncc(Cl)c(C(=O)Nc3sc4c(c3C(N)=O)CCCC4)n2)c1,.,.,.,.,-16%,-6%
O=c1cc(-c2ccc(F)cc2)[nH][nH]1,0,.,i,-2%,10%,0%
CN(Cc1ccccc1)C(=O)COC(=O)c1ccc2ccccc2n1,2,2%,i,3%,?,15%
CCc1cc(=O)oc2c3c(cc(OCC(=O)NCc4ccco4)c12)OC(C)(C)CC3,-3,14%,i,-2%,?,35µM*
Cc1ccc(NC(=O)COC(=O)c2cc(Cl)ccc2[N+](=O)[O-])cc1,-1,0%,i,3%,-21%,18µM*
CCOc1ccc(S(=O)(=O)N2Cc3ccccc3CC2C(=O)Nc2ccc(NC(C)=O)cc2)cc1 (centres undefined),.,.,.,.,-15%,6%
Cc1ccc(-c2noc(CNC(=O)c3ccc(Br)o3)n2)cc1,.,.,.,.,?,-22%
CC(=O)c1ccc(Sc2nnnn2-c2ccccc2)c([N+](=O)[O-])c1,-1,4%,i,-19%,4%,20µM*
O=C(Nc1cccc(C(F)(F)F)c1)c1sc(Cl)nc1C(F)(F)F,0,3%,i,-23%,-11%,13µM*
Cc1ccccc1CN(C)CC(=O)NC(C)CCc1ccccc1 (centres undefined),-94*,-6%,i,3%,-19%,1%
OC(c1ccccc1)c1nc(-c2ccc(Cl)cc2)cs1 (centres undefined),-4,.,i,?,.,35µM*
CCC(c1nnnn1CCOC)N(Cc1cc2cc(C)c(C)cc2[nH]c1=O)CC1CCCO1 (centres undefined),2,-1%,-117%*,5%,151%,1%
O=[N+]([O-])c1ccc(-c2cc3ccccc3[nH]2)cc1,.,.,.,-10%,.,.
CCN(CC(=O)Nc1ccc2c(c1)OCCO2)C(=O)/C=C/c1ccccc1,0,-9%,i,7%,-13%,20%
Cc1ccc(N(C)C(=O)Cn2cnc3onc(-c4ccc(F)cc4)c3c2=O)cc1C,.,.,.,?,?,-8%
COc1ccc(N2CCN(C(c3ccccc3)c3nnnn3C(C)C)CC2)cc1 (centres undefined),.,.,.,-5%,.,.
COc1ccc(CCCc2nnc(SCC(=O)Nc3ccc(Cl)cc3)o2)cc1,.,.,.,.,-4%,37%
SMILES,CCT modulator,Mito fusion yeast,Akt phos inh,aSyn yeast inh,Apoferritin bind,TDP43 rescue
OC(C[n+]1ccccc1Cl)c1ccccc1 (centres undefined),.,.,.,3%,.,.
CCOc1ccc(NC(=O)CSc2nc3nc(C)c(Cc4ccccc4)c(C)n3n2)cc1,.,.,.,.,?,25µM*
O=CNc1cc(-c2cccc(F)c2)cn2c(-c3ccc(F)c(Cl)c3)cnc12,-2,.,i,-6%,.,16µM*
COc1ccc(CC(=O)O/N=C(\N)c2ccc(OC)cc2)cc1,0,7%,i,11%,-9%,18µM*
Cc1cccc(OCCn2c(-c3ccco3)nc3ccccc32)c1,-1,-6%,i,-8%,-8%,11µM*
C/C(CCC(=O)OC[C@@H]1O[C@H](C#Cc2ccccc2)C=C[C@@H]1Oc1ccc(C)cc1)=N/OC[C@@H](C)[C@H](OCc1ccccc1)C(C)C,.,.,.,.,4%[15.3 µM],.
COc1ccc(-c2c3c(cc(C)[n+]2[O-])oc2ccc(OC)cc23)cc1,1,12%,i,12%,-12%,?
COc1ccc(C#Cc2cnc(Cl)c3cncnc23)cc1OC,.,.,.,4%,.,.
CCOc1ccc(/C=C/c2ccc3ccccc3n2)cc1OCC,.,.,.,11%,.,.
COc1cccc2cc(C(=O)C3=C(O)C(=O)N(Cc4ccco4)C3c3cccnc3)oc12 (centres undefined),2,-2%,i,3%,-13%,5%
CC(=O)Nc1nc(-c2ccc(Cl)cc2)ns1,0,.,i,-18%,-9%,13µM*
Cc1ccc(C)c(-c2ccc(=O)n(Cc3c(F)cccc3Cl)n2)c1,-2,15%,i,18%,45µM*!,1%
CCCC(=O)NCCc1c2n(c3ccc(OC)cc13)CCCc1ccccc1-2,.,18µM*,.,-4%,.,.
Cc1ccc(S(=O)(=O)NCC2CCC(C(=O)NCc3ccc4c(c3)OCO4)CC2)cc1 (centres undefined),1,-2%,i,23%,1%,-11%
CN(CC(=O)Nc1ccc(Cl)c(C(F)(F)F)c1)C(=O)C1CC(=O)N(c2ccc3c(c2)OCCO3)C1 (centres undefined),0,.,i,6%,.,15%
CCNC(=O)c1ccc2c(c1)sc1nc(-c3cccc(OC)c3)cn12,.,.,.,.,8%,16µM*
COC(=O)C1CCN(C(=O)COc2cc3sc(C)nc3c3sccc23)CC1,-1,11%,i,1%,-21%,20µM*
CS(=O)(=O)N1N=C(c2ccccc2)CC1c1ccc2nccnc2c1 (centres undefined),0,0%,i,8%,-14%,-11%
O=C(COc1ccccc1)NNC(=S)NC(=O)c1ccccc1,0,-19%,i,?,-8%,3.5µM*
Cc1ccc(-c2[nH]ncc2CNCc2ccc(CN(C)C)cc2)cc1,.,.,.,-1%,.,.

# Screening data: PubChem BioAssay, National Center for Advancing Translational Sciences (NCATS)
